Reference: PubChem BioAssay
“And” between values parts separate entries of the source, which are not always exact repeats. Identical values can stand only once. Inconclusive results are not listed. The source made the active and inactive calls.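 The calls were made as follows, unless noted: active = normalized viability below 100% at a tested concentration; inactive = the rest.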

What was measured:
[1] = viability loss in pontine glioma line – cell-based, SU-DIPG-XIII, MIPE4.0, CellTiter-Glo, qHTS, dose response (AID 1347061; cut-off not given, nearly all actives have AC50 up to about 37 µM;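 also: cells exposed to compound for 48 hours before readout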); settings: CellTiter-Glo ATP luminescence
[2] = viability loss in pontine glioma line – cell-based, SU-DIPG-IV, MIPE4.0, CellTiter-Glo, qHTS, dose response (AID 1347063; cut-off not given, nearly all actives have AC50 up to about 30 µM;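 also: compound exposure lasted 48 hours before the viability readout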); settings: CellTiter-Glo ATP luminescence
[3] = growth inhibition of DIPG cells – cell-based, MIPE4.0 library, CellTiter-Glo luminescence, qHTS (AID 1347066; cut-off not given, nearly all actives have AC50 up to about 30 µM;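 also: cells exposed to compound for 48 hours before readout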); settings: SU-DIPG-VI viability, CellTiter-Glo ATP luminescence
[4] = viability loss with induced miR-34 in A549 – imaging, A549 dox-inducible miR-34, nuclei and caspase counts, primary screen (AID 1347080;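 active = compounds whose cell count with miR-34 switched on is under 0.7 times the count with it off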); settings: A549 miR-34 inducible, Hoechst nuclei count, 48 h
[5] = MELAS cybrid and Rieske KO viability enhancers – cell-based, MELAS cybrids, Rieske KO mouse fibroblasts, CellTiter-Glo, primary screen (AID 1508586;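 active = mean z-score across replicates of 1.96 or higher in either the MELAS or the Rieske mutant cell line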;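 also: z relative to plate mean and SD of compound and empty wells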); settings: low glucose
[6] = viability loss in pontine glioma line – cell-based, SU-DIPG-XXV, MIPE5.0, CellTiter-Glo, qHTS, dose response (AID 1347065; cut-off not given, nearly all actives have AC50 up to about 26 µM;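 also: cells exposed to compound for 48 hours before ATP readout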); settings: CellTiter-Glo ATP luminescence
[7] = JHH-DIPG-1 glioma cell viability, MIPE5.0 library, CellTiter-Glo luminescence, qHTS (AID 1347067; cut-off not given, nearly all actives have AC50 up to about 26 µM;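 also: cells exposed to compound for 48 hours before readout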); settings: JHH-DIPG-1 glioma viability, CellTiter-Glo ATP luminescence
[8] = viability loss in pontine glioma line – cell-based, SU-DIPG-XIII, MIPE5.0, CellTiter-Glo, qHTS, dose response (AID 1347064; cut-off not given, nearly all actives have AC50 up to about 23 µM); settings: CellTiter-Glo ATP luminescence
[9] = compounds altering HSF1 focus formation in cells – imaging, Selleck Cancer Library (AID 1347162; in the data active = plate-normalised HSF1 focus index below about 0.46); settings: human cells, HSF1 nuclear foci imaging, at 10 µM; SSMD: measured here: HSF1 foci SSMD mean; cell count: measured here: cell number; plate-normalised HSF1 focus index: stronger effect = lower value
[10] = drug combination growth inhibition, ovarian cancer – cell-based, oncology-focused library, rucaparib conditional, profiling panel (AID 1508598); settings: patient-derived ovarian cancer cells, CellTiter-Glo viability, 144 h, stronger effect = lower value
[11] = stronger effect = lower value, cell number ratio, induced over uninduced
[12] = measured here: relative caspase fold change +Dox/-Dox
[13] = measured here: total cells with miR-34 induction, stronger effect = lower value
[14] = measured here: total cells without miR-34 induction
[15] = MELAS cybrid survival, CellTiter-Glo 48 h, stronger effect = higher value
[16] = Rieske KO mouse fibroblast survival, CellTiter-Glo 72 h

O=c1cc(-c2ccc(O)c(O)c2)oc2cc(O)cc(O)c12
inactive: outcome [1] | outcome [2] | outcome [3] | fold change [4, 11] 0.817 and 1 and 0.947 | z-score [5, 15] -0.397 and 1.32
-0.97 and -0.213: z-score [5, 16]
1.18 and 0.969 and 1.11: fold change [4, 12]
8620 and 6020 and 9220: cell count [4, 14]
7040 and 6030 and 8740: cell count [4, 13]

Cc1cn2c(-c3cn[nH]c3)cnc2c(Nc2ccc(C(=O)N3CCNCC3)cc2F)n1
active: AC50 [1] 23.5 µM | AC50 [3] 18.7 µM

C[C@@H](NCc1cc2ccccc2[nH]1)c1cccc2ccccc12
inactive: outcome [1] | outcome [2] | outcome [3]
active: AC50 [6] 26.3 µM | AC50 [7] 14.8 µM

CC(=O)O[C@@]12CO[C@@H]1C[C@H](O)[C@@]1(C)C(=O)[C@H](O)C3=C(C)[C@@H](OC(=O)C(O)[C@@H](NC(=O)OC(C)(C)C)c4ccccc4)C[C@@](O)([C@@H](OC(=O)c4ccccc4)[C@H]21)C3(C)C (some centres undefined)
inactive: outcome [1] | outcome [2] | outcome [3]

COc1ccc2cc(-c3nc(-c4ccc(S(C)=O)cc4)[nH]c3-c3ccncc3)ccc2c1 (centres undefined)
active: AC50 [6] 14.8 µM | viability ([10]; at 0.00122 µM, OCI-C5x cells, with rucaparib 10 µM, 100% = cells with rucaparib alone) 95.3% | viability ([10]; at 0.00488 µM, OCI-C5x cells, without rucaparib) 95.5% | viability ([10]; at 0.00488 µM, OCI-P5x cells, without rucaparib) 96.1% | viability ([10]; at 0.0195 µM, OCI-C5x cells, with rucaparib 10 µM, 100% = cells with rucaparib alone) 96.9% | viability ([10]; at 0.0195 µM, OCI-P5x cells, with rucaparib 20 µM, 100% = cells with rucaparib alone) 91.1% | viability ([10]; at 0.0195 µM, OCI-P5x cells, without rucaparib) 90.7% | viability ([10]; at 0.0781 µM, OCI-P5x cells, with rucaparib 20 µM, 100% = cells with rucaparib alone) 95.6% | viability ([10]; at 0.0781 µM, OCI-P5x cells, without rucaparib) 95.1% | viability ([10]; at 0.313 µM, OCI-P5x cells, with rucaparib 20 µM, 100% = cells with rucaparib alone) 87.7% | viability ([10]; at 0.313 µM, OCI-P5x cells, without rucaparib) 93.7% | viability ([10]; at 1.25 µM, OCI-P5x cells, without rucaparib) 84% | viability ([10]; at 5 µM, OCI-P5x cells, with rucaparib 20 µM, 100% = cells with rucaparib alone) 26.6% | viability ([10]; at 5 µM, OCI-P5x cells, without rucaparib) 26.9%
0.971: z-score [5, 16]
6890: cell count [9]
0.892: fold change [4, 12]
7650: cell count [4, 13]
5750: cell count [4, 14]
inactive: outcome [1] | outcome [8] | outcome [3] | fold change [4, 11] 1.33 | plate-normalised HSF1 focus index [9] 1.27 | z-score [5, 15] -0.573 | viability ([10]; at 0.000305 µM, OCI-C5x cells, with rucaparib 10 µM, 100% = cells with rucaparib alone) 108% | viability ([10]; at 0.000305 µM, OCI-C5x cells, without rucaparib) 102% | viability ([10]; at 0.000305 µM, OCI-P5x cells, with rucaparib 20 µM, 100% = cells with rucaparib alone) 107% | viability ([10]; at 0.000305 µM, OCI-P5x cells, without rucaparib) 103% | viability ([10]; at 0.00122 µM, OCI-C5x cells, without rucaparib) 101% | viability ([10]; at 0.00122 µM, OCI-P5x cells, with rucaparib 20 µM, 100% = cells with rucaparib alone) 107% | viability ([10]; at 0.00122 µM, OCI-P5x cells, without rucaparib) 105% | viability ([10]; at 0.00488 µM, OCI-C5x cells, with rucaparib 10 µM, 100% = cells with rucaparib alone) 106% | viability ([10]; at 0.00488 µM, OCI-P5x cells, with rucaparib 20 µM, 100% = cells with rucaparib alone) 103% | viability ([10]; at 0.0195 µM, OCI-C5x cells, without rucaparib) 107% | viability ([10]; at 0.0781 µM, OCI-C5x cells, with rucaparib 10 µM, 100% = cells with rucaparib alone) 104% | viability ([10]; at 0.0781 µM, OCI-C5x cells, without rucaparib) 109% | viability ([10]; at 0.313 µM, OCI-C5x cells, with rucaparib 10 µM, 100% = cells with rucaparib alone) 145% | viability ([10]; at 0.313 µM, OCI-C5x cells, without rucaparib) 122% | viability ([10]; at 1.25 µM, OCI-C5x cells, with rucaparib 10 µM, 100% = cells with rucaparib alone) 122% | viability ([10]; at 1.25 µM, OCI-C5x cells, without rucaparib) 148% | viability ([10]; at 1.25 µM, OCI-P5x cells, with rucaparib 20 µM, 100% = cells with rucaparib alone) 106% | viability ([10]; at 5 µM, OCI-C5x cells, with rucaparib 10 µM, 100% = cells with rucaparib alone) 110% | viability ([10]; at 5 µM, OCI-C5x cells, without rucaparib) 113%
4.96: SSMD [9]
